# nsP2pro primary = blocks chikungunya virus nsP2 protease peptide cleavage; AID 1964107; actives 1.1% (n = 31,000); FRET peptide cleavage, nsP2pro, fluorescence 1 h; Potency, µM (titrated, usually from 24.9 µM), inactives show at the highest dose activity change, negative = inhibition, most hits filed as inhibitors; Q8JUX6; also: nearly all actives have a fitted effect of over 60% in size
#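 Purified recombinant nsP2pro (150 nM final) in 10 mM Tris-HCl pH 8.0 with 0.01% Tween 20 was preincubated 15 min at room temperature with compound (7 concentrations, up to 25 uM). FRET peptide 2 substrate (2.5 uM final) was then added; fluorescence was read after 1 h.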
# CHIKV nsP2 cell = cell-based CHIKV nsP2 protease inhibition, secondary; AID 1964100; cell-based CHIKV nsP2 protease reporter assay; shares compounds with nsP2pro primary; actives 10% (n = 450); Potency, µM (series often up to 51.1 µM), without a hit: at the top dose activity change, negative = inhibition, hits mostly inhibitors; also: nearly all actives have a fitted effect of over 70% in size
# Target sequence (Q8JUX6 220-798 limits assumed): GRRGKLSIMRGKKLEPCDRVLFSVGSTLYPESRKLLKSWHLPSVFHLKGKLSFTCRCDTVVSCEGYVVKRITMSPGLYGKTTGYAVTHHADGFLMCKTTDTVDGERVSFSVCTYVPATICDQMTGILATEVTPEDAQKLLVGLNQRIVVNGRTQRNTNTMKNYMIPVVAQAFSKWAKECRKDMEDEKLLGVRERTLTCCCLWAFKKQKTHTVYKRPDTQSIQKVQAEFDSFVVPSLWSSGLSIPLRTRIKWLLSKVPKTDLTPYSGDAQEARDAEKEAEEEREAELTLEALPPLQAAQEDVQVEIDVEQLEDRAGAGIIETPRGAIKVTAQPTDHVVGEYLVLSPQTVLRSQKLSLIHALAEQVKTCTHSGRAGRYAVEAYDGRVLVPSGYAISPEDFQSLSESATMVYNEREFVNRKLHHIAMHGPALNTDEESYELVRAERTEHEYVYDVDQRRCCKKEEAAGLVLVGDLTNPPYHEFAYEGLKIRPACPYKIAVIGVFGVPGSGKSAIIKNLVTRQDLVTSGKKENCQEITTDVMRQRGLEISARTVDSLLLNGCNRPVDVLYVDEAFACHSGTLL
# NSP2 full ctr = selectivity test for CHIKV nsP2 protease inhibitors: full-length NSP2. Potency, µM (series often up to 50.7 µM), for the others: at the top dose activity change, negative = inhibition, actives largely listed as inhibitors. actives 39% (n = 410). shares compounds with nsP2pro primary. Full-length CHIKV NSP2 protease enzymatic counterscreen; also: nearly all actives have a fitted effect of over 65% in size
# Furin counterscr = human furin inhibition, counterscreen for nsP2pro inhibitors; shares compounds with nsP2pro primary; Recombinant human furin enzymatic counterscreen, fluorogenic substrate; Potency, µM (series often up to 50.6 µM), without a hit: at the top dose activity change, negative = inhibition, hits mostly inhibitors; actives 6% (n = 410); AID 1964102
# NS23 peptide cs = selectivity test for CHIKV nsP2 protease inhibitors: endogenous NS2/3 peptide; actives 34% (n = 410); Purified CHIKV nsP2 protease, endogenous NS2/3 peptide cleavage; Potency, µM (series often up to 51 µM), for inactives: top-dose activity change, negative = inhibition, most hits filed as inhibitors; shares compounds with nsP2pro primary; also: nearly all actives have a fitted effect of over 55% in size
# Papain cs = inhibits papain in a CHIKV nsP2 protease selectivity counterscreen. shares compounds with nsP2pro primary. purified papain protease activity, enzymatic inhibition. Potency, µM (titrated, usually from 51 µM), without a hit: at the highest dose activity change, negative = inhibition, most hits filed as inhibitors. actives 5% (n = 410). AID 1964104
# nsP2pro conf qHTS = CHIKV nsP2 protease inhibition, confirmatory qHTS; shares compounds with nsP2pro primary; CHIKV nsP2 protease enzymatic activity, qHTS; Potency, µM (top dose mostly 25.5 µM), without a hit: at the top dose activity change, negative = inhibition, hits mostly inhibitors; actives 43% (n = 410); AID 1964105; also: nearly all actives have a fitted effect of over 75% in size
# HCV NS3 4A cs = HCV NS3/4A protease inhibition, counterscreen | shares compounds with nsP2pro primary | HCV NS3/4A protease biochemical counterscreen | Potency, µM (top dose mostly 50.9 µM), most hits filed as inhibitors | actives 20% (n = 410) | AID 1964106; also: nearly all actives have a fitted effect of over 55% in size
# * = called active by the depositor; i = inactive; ? = inconclusive; . = not tested or not shown; [ ] = another dose, or the depositor's remark. The sample as a whole holds a higher share of hits than the screen did. Calls follow the shape of the full dose curve. % is scaled to controls: 0 for no effect and ±100 for the full control effect; potency is read from the fitted curve at half-maximal effect.
SMILES,nsP2pro primary,others
CN(C)CCCNc1c2ccccc2nc2c1[nH]c1ccccc12,12%,
Cn1cc(C(=O)N2CCc3[nH]cnc3C2C2CCN(C(=O)C3CCOCC3)CC2)cn1 (stereo not drawn),?,CHIKV nsP2 cell=-2%;NSP2 full ctr=6.5µM*;Furin counterscr=-7%;NS23 peptide cs=?;Papain cs=-2%;nsP2pro conf qHTS=?;HCV NS3 4A cs=9.2µM*
Cc1cccc(NC(=O)N[C@@H]2N=C(c3ccccc3)c3ccccc3N(C)C2=O)c1,?,CHIKV nsP2 cell=15%;NSP2 full ctr=?;Furin counterscr=-10%;NS23 peptide cs=?;Papain cs=-11%;nsP2pro conf qHTS=?;HCV NS3 4A cs=i
CCOC(=O)c1cccc(CNc2ccc(N(C)C(=O)Nc3ccccc3)cc2)c1,?,CHIKV nsP2 cell=?;NSP2 full ctr=-13%;Furin counterscr=-11%;NS23 peptide cs=-8%;Papain cs=?;nsP2pro conf qHTS=-3%;HCV NS3 4A cs=i
COc1ccccc1NC(=O)c1cc(-c2ccc(C)c(C)c2)nc2ccccc12,-4%,
CC(C)c1nc(-c2ccc(C(=O)N[C@@H]3COCC[C@@H]3OCC3CC3)cc2)no1,-4%,
c1ccc(-n2cncn2)c(Cn2ccnc2-c2cc3n(n2)CCCNC3)c1,i,
Cc1ccc(S(=O)(=O)Nc2cnccc2C(=O)Nc2nc(-c3ccncc3)cs2)cc1,i,
CC1CCC2C(C(=O)O)=CC3CC(C)(C)CC132 (stereo not drawn),-3%,
COc1cccc(-c2ccccc2NC(=O)C2CCN(CC=C(C)C)CC2)c1,i,
Cc1c(C(=O)NCc2cccc(F)c2)oc2c1-c1[nH]ncc1CC2,-32%,
Cc1ccc(S(=O)(=O)Nc2cnccc2C(=O)Nc2nc(-c3ccc(F)cc3)cs2)cc1,i,
Cc1ccc(-c2csc3ncnc(Sc4nnnn4C)c23)cc1,i,
CC(CCc1ccc(O)cc1)NCCc1ccc(O)c(O)c1 (stereo not drawn),-16%,
Cc1ccc(CS(=O)(=O)c2ncc(Cl)c(C(=O)Nc3nc4ccc(F)cc4s3)n2)cc1,0%,
Cc1nc(N(C)C(=O)Cc2ccc(-c3ccccn3)cc2)sc1S(N)(=O)=O,-4%,
Cc1cc(C)n2ncc(C(=O)NC3CCC(C(C)(C)C)CC3)c2n1 (stereo not drawn),-5%,
O=C(Nc1nc(-c2ccccc2)cs1)c1ccncc1NS(=O)(=O)c1ccccc1Cl,i,
COc1ccc(-c2nc(S(=O)(=O)c3ccc(C)cc3)c(NCc3ccccc3)o2)cc1,4.5µM*,CHIKV nsP2 cell=?;NSP2 full ctr=?;Furin counterscr=-4%;NS23 peptide cs=?;Papain cs=13µM*;nsP2pro conf qHTS=8µM*;HCV NS3 4A cs=i
O=C(NCCc1nc2ccccc2n1CCOc1ccc(C(F)(F)F)cc1)C1CCCCC1,-23%,
CN1CCN(c2cnc3c(O)ccc(C(=O)O)c3c2)CC1,i,
O=C(Cc1ccccc1)Nc1sc2c(c1C(=O)Nc1ccc(Cl)cc1)CCCC2,?,CHIKV nsP2 cell=?;NSP2 full ctr=-21%;Furin counterscr=-4%;NS23 peptide cs=6.5µM*;Papain cs=-5%;nsP2pro conf qHTS=4µM*;HCV NS3 4A cs=i
Cn1c(=O)cc(N2CCC[C@@H](N)C2)n(Cc2cc(F)ccc2C#N)c1=O,-8%,
N#Cc1ccc(N2C[C@@H]3OCC(=O)N(CC4CCCCC4)[C@@H]3C2)nc1,-3%[39.2 µM],
CC(C)n1cc(-c2ccc(Oc3ccccc3)cc2)c2c(N)ncnc21,4%,
SMILES,nsP2pro primary,others
O=c1c(Nc2ccc(Cl)c(Cl)c2)c(Nc2nnc(-c3ccncc3)s2)c1=O,i,
COc1ccc(CN2CCc3ncc(C(=O)NCc4ccc5c(c4)OCO5)n3CC2)cn1,i,
COc1cc2c(cc1OC)-c1cc3ccc(OC)c(OC)c3c[n+]1CC2,.,CHIKV nsP2 cell=3%;NSP2 full ctr=?;Furin counterscr=-23%;NS23 peptide cs=?;Papain cs=?;nsP2pro conf qHTS=?;HCV NS3 4A cs=i
CN(C)C(=S)SSC(=S)N(C)C,2.8µM*,CHIKV nsP2 cell=25µM*;NSP2 full ctr=9.2µM*;Furin counterscr=-11%;NS23 peptide cs=9.2µM*;Papain cs=-11%;nsP2pro conf qHTS=1.6µM*;HCV NS3 4A cs=i
Cc1ccc(S(=O)(=O)Nc2cnccc2C(=O)Nc2nc(-c3ccc4c(c3)CCCC4)cs2)cc1,i,
O[C@@H]1[C@@H](O)[C@@H](O)OC[C@@H]1O,-11%[78.4 µM],
O=C(NCC(F)(F)F)c1ccc2nnc(-c3cncc(Cl)c3)n2c1,0%,
O=[N+]([O-])c1ccc(/C=C/c2cccc(CO)n2)o1,-16%,
CNc1nc(C(=O)N2CCC(c3nccn3Cc3ccncc3)CC2)cs1,-2%,
COc1ccc(-c2n[nH]c3c2CC(=O)N(c2ccccc2)C3)cn1,-9%[39.2 µM],
O=C(Nc1cccs1)NC1CCN(c2ccc(C(F)(F)F)cn2)C1 (stereo not drawn),?,CHIKV nsP2 cell=?;NSP2 full ctr=?;Furin counterscr=-3%;NS23 peptide cs=?;Papain cs=-15%;nsP2pro conf qHTS=?;HCV NS3 4A cs=i
CCOC(=O)C1CCN(C(=O)C(C)(C)NC(=O)Nc2ccc3ccccc3c2)CC1,-8%,
COc1c(C)c(C(=O)c2ccc(N)c(C(=O)O)c2)n2ccccc12,-2%,
O=c1c(O[C@@H]2OC([C@H](O)CO)[C@H](O)[C@H]2O)c(-c2ccc(O)c(O)c2)oc2cc(O)cc(O)c12 (stereo partly drawn),24%,
C=C(CO)C12OC1C1(C)C(=CC2=O)C(O)C(O)CC1C (stereo not drawn),-8%,
Cn1nnnc1Sc1ncnc2scc(I)c12,2.2µM*,CHIKV nsP2 cell=7.3µM*;NSP2 full ctr=-3%;Furin counterscr=-4%;NS23 peptide cs=-9%;Papain cs=-6%;nsP2pro conf qHTS=67%;HCV NS3 4A cs=?
C=C1C2CCC3C(CCC4[C@@]3(C)CCC[C@@]4(C)C(=O)O)(C2)[C@@H]1OC(=O)/C(C)=C\C (stereo partly drawn),1.4µM*,CHIKV nsP2 cell=6%[17.6 µM];NSP2 full ctr=15%[17.3 µM];Furin counterscr=-13%[17.3 µM];NS23 peptide cs=11%[17.2 µM];Papain cs=-21%[17.2 µM];nsP2pro conf qHTS=-20%[8.62 µM];HCV NS3 4A cs=i
Cc1ccc(S(=O)(=O)Nc2cnccc2C(=O)Nc2ccc3ccccc3c2)cc1,i,
Cc1cnc(CCN)n1Cc1ccccc1,i,
COc1cc(N2CCC(N)CC2)ccc1Nc1ncc(Cl)c(-c2c[nH]c3ccccc23)n1,-17%,

# High-throughput results: PubChem, National Center for Advancing Translational Sciences (NCATS)
